Potency and outcome data for seven molecules are collected here from PubChem BioAssay (Tox21).

SMILES strings stand for the structures. “And” between values parts separate entries of the source, which are not always exact repeats. Identical values can stand only once. Results filed as inconclusive are left out. Where a structure was tested more than once in an assay, its records may differ in their call. The source made the active and inactive calls. Unless noted, the call rests on the fitted dose curve; in most records, active means well fitted curve in the direction sought with a large enough effect in the repeat runs; inconclusive means weak or mixed curves; inactive means no such curve, though single readings can be large; an effect the other way counts as inactive or inconclusive.

Assay [1] is described as follows: qHTS assay for small molecules that induce genotoxicity in human embryonic kidney cells expressing luciferase-tagged ATAD5 (AID 651632). Further: nearly all actives have a fitted effect of over 15% in size. Further: potency means the concentration at half of the fitted maximal effect. As to conditions: HEK293T ATAD5-luciferase induction, 16 h; series mostly up to 83.3 µM. In a few lines:
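HEK293T cells carrying a luciferase reporter tagged to ATAD5 were exposed to compound or DMSO vehicle for 16 hr at 37C, 5% CO2. Amplite was added, and after 30 min at room temperature luciferase activity was read as a marker of ATAD5 induction.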
A general note: Quantitative high-throughput screening tests each substance at several concentrations.

Assay [2] can be described thus: qHTS assay for small molecule agonists of the p53 signaling pathway - cell viability (AID 651633; calls by dose curve; further: nearly all actives have a fitted effect of over 30% in size; further: potency means the concentration at half of the fitted maximal effect). To be noted: p53RE-bla HCT-116 viability, ATP luminescence, 16 h; series mostly up to 83.3 µM. A digest of the protocol:
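p53RE-bla cells, seeded at 4,000 per well and rested 5 h at 37 C/5% CO2, received compounds in DMSO for 16 h at 37 C. CellTiter-Glo was then added, and luminescence was read after 30 min at room temperature to gauge cytotoxicity.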

The nature of assay [3]: qHTS assay for small molecules that induce genotoxicity in human embryonic kidney cells expressing luciferase-tagged ATAD5 - cell viability (AID 651634; calls by dose curve; further: nearly all actives have a fitted effect of over 25% in size). As to conditions: HEK293T ATAD5-luc cells viability, CellTiter-Fluor, 15.5 h; series mostly up to 83.3 µM. A digest of the protocol: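 HEK293T cells expressing luciferase-tagged ATAD5 were exposed to compound or DMSO for 15.5 hr at 37C, 5% CO2. Viability was then read as live-cell protease activity by CellTiter-Fluor fluorescence after 30 min at 37C.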

A short description of assay [4]: qHTS assay for small molecule disruptors of the mitochondrial membrane potential - cell viability (AID 720634; calls by dose curve;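 further: human HepG2 liver cancer cells; nearly all actives have a fitted effect of over 20% in size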). As to conditions: HepG2 viability, ATP luminescence (CellTiter-Glo), 1 h; series mostly up to 83.2 µM. In a few lines: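 HepG2 cells seeded overnight at 37 C, then exposed to compound or DMSO for 1 hr at 37 C, 5% CO2. m-MPI dye added, then CellTiter-Glo for 30 min at room temperature; viability read as ATP luminescence.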

The nature of assay [5]: qHTS assay for small molecule disruptors of the mitochondrial membrane potential (AID 720635). Further: potency means the concentration at half of the fitted maximal effect. To be noted: HepG2 mitochondrial membrane potential, Mito-MPS dye ratio; series mostly up to 83.2 µM. In a few lines:
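HepG2 cells (2,000/well) attached overnight at 37C, then took compound for 1 hr at 37C, 5% CO2. Mito-MPS dye was added for 30 min; fluorescence was read at 490/535 nm (monomers) and 540/590 nm (aggregates).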

Assay [6] can be described thus: qHTS assay to test for compound auto fluorescence at 590 nm (red) in HepG2 cells (AID 720674). As to conditions: HepG2 autofluorescence, red 540/590 nm, 1 h; series mostly up to 91.3 µM. A digest of the protocol: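 Intrinsic compound fluorescence in the red window (Ex/Em 540/590 nm) is measured in attached HepG2 cells exposed for 1 hr, DMSO vehicle as baseline, benchmarked to Rose Bengal sodium.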

Assay [7] is described as follows: qHTS assay to test for compound auto fluorescence at 535 nm (green) in HepG2 cells (AID 720675). To be noted: green autofluorescence 485/535 nm, 1 h; series mostly up to 91.3 µM.
Assay [8] is described as follows: qHTS assay to test for compound auto fluorescence at 460 nm (blue) in HEK293 cells (AID 720678). To be noted: blue autofluorescence 405/460 nm; series mostly up to 91.3 µM. In a few lines: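 Intrinsic compound fluorescence is recorded in live HEK293 cultures after overnight incubation at 37C, 5% CO2, using excitation 405 nm and emission 460 nm. Values are referenced to triamterene.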

Assay [9] can be described thus: qHTS assay to test for compound auto fluorescence at 590 nm (red) in HEK293 cells (AID 720679). To be noted: red autofluorescence 540/590 nm; series mostly up to 91.3 µM. In a few lines:
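Red autofluorescence, HEK293 cells: 2,000 cells/well; attach 4-5 hr 37C; add 23 nL cpd or DMSO; incubate o/n 37C 5% CO2; read Ex540/Em590; Rose Bengal sodium reference.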

As to `O=C(CBr)c1ccccc1`, the Potency entry in assay [1], in [2], in assay [3], in assay [4] and in assay [5] was “inactive” in each case. Besides, the result in assay [6], in [7], in assay [8] and in assay [9] was inactive.

Turning to `CCCC(=O)Cl`, the Potency entry in assay [1], in assay [2], in [3], in [4] and in [5] was “inactive” each time. Also, the molecule was called inactive in assay [6], in assay [7] and in assay [9].

For the molecule `CNP(=O)(OC)Oc1ccc(C(C)(C)C)cc1Cl` (centres undefined), the Potency result in [1], in [2], in assay [3], in assay [4] and in assay [5] was “inactive” throughout. For the same molecule, the call in assay [6] and in assay [9] was inactive.

In the case of `CN1[C@@H]2CC[C@H]1CC(OC(=O)c1cc(Cl)cc(Cl)c1)C2` (some centres undefined), the Potency entry in assay [1], in assay [2], in assay [3] and in assay [4] was “inactive” throughout. Besides, the molecule was called inactive in assay [6], in assay [7], in [8] and in [9].

On to `O=C(CCl)c1ccc(Cl)cc1Cl`, for which the Potency in assay [1] was 18.8 µM (active) and 43.3 µM (active); in assay [2], 5.96 µM (active) and 9.69 µM (active) and inactive; in assay [5], “inactive and 17.1 µM (active)”. The Potency result in assay [3] and in assay [4] was “inactive” in each case. In addition, the outcome in [6], in [7], in [8] and in [9] was inactive.

On to `CCOP(=O)(OCC)Oc1ccc([N+](=O)[O-])cc1`, for which the Potency entry in assay [1], in assay [2], in assay [3], in [4] and in assay [5] was “inactive” in each case. Moreover, the outcome in assay [6], in [7], in [8] and in assay [9] was inactive.

For the molecule `C=CC[C@]1(O)CC[C@H]2[C@@H]3CCC4=CC(=O)CCC4=C3C=C[C@@]21C`, the Potency result in [1], in assay [2], in assay [3], in assay [4] and in assay [5] was “inactive” in each case. Moreover, the call in [6], in [7], in [8] and in [9] was inactive.
